Results published in PubChem BioAssay (NCATS).
Values joined by “and” are separate entries in the source; they are usually repeats but may differ in a detail not shown here. Equal entries are not always repeated. Results filed as inconclusive are left out. More than one record can exist for a structure, and the calls need not agree. Active and inactive are the calls of the source. Unless noted, the rule behind the calls is not given here.

Assays:
[1] = qHTS profiling of the MIPE4 collection as inhibitors of Plasmodium falciparum (3D7) proliferation (AID 743344);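 note: scaled between DMSO vehicle wells and 0.29 µM artemisinin as full inhibition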; conditions: P. falciparum 3D7 in erythrocytes, SYBR Green DNA fluorescence, 72 h; at 28.5 µM unless noted
Outline: (§1)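 Parasite DNA was quantified by SYBR Green I fluorescence (ex 485, em 535 nm) after overnight lysis in saponin/Triton buffer at room temperature. Cultures at 0.3% parasitemia and 2.5% hematocrit were first exposed to compound for 72 h at 37 C; signals were normalised to artemisinin (0.29 uM) and vehicle wells.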

[2] = qHTS profiling of the MIPE4 collection as inhibitors of Plasmodium falciparum (DD2) proliferation (AID 743345); conditions: P. falciparum Dd2 in erythrocytes, SYBR Green DNA, 72 h; at 28.5 µM unless noted
Outline: as §1

[3] = qHTS profiling of the MIPE4 collection as inhibitors of Plasmodium falciparum (DD2) proliferation (Rep 2) (AID 743346); conditions: P. falciparum Dd2 in erythrocytes, SYBR Green DNA, 72 h; at 28.5 µM unless noted
Outline: as §1

[4] = qHTS profiling of the MIPE4 collection as inhibitors of Plasmodium falciparum (HB3) proliferation (AID 743347);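 note: plate controls were DMSO vehicle wells for no effect and artemisinin wells for full effect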; conditions: P. falciparum HB3 in erythrocytes, SYBR Green DNA, 72 h; at 28.5 µM unless noted
Outline: as §1

[5] = High-throughput drug toxicity screening in the BPDCN cell line Gen2.2 (AID 1224824); conditions: Gen2.2 BPDCN cells; at 45.8 µM (top of the series) unless noted;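 note: cells exposed to compounds for 48 h before reading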
Outline: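 Gen2.2 cells, 500 per well in phenol red-free RPMI with 10% FBS, exposed to compounds 48 h at 37 C, 5% CO2; viability by CellTiter-Glo luminescence. Percent activity scaled to DMSO (100%) and 9.2 uM bortezomib final (0%).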

[6] = High-throughput drug toxicity screening in the BPDCN cell line Cal-1 (AID 1224825); conditions: Cal-1 BPDCN cell viability, qHTS; at 45.8 µM (top of the series) unless noted
Outline: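 Viability of the BPDCN line Cal-1 is measured as ATP-based luminescence (CellTiter-Glo) following 48 h incubation with compounds. Percent activity uses DMSO-treated wells as 100% and 9.2 uM bortezomib as 0%.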

[7] = qHTS assay for measurement of the activity of small molecule inhibitors on Zika virus induced Caspase-3 activity in human iPSC derived neural progenitor cells (hNPCs) (AID 1224857; active = well fitted curve in the direction sought with a large enough effect; an effect the other way counts as inactive or inconclusive; note: nearly all actives have a fitted effect of over 65% in size; note: potency is the fitted concentration of half-maximal effect)
Outline: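 Human iPSC-derived neural progenitor cells pretreated 1 hr with compounds, then infected with Zika virus (2 FFU/cell) for 6 hours at 37 C. Caspase-3/7 measured by Caspase-Glo luminescence; % inhibition calculated from induction scaled to uninfected (0%) and infected (100%) wells.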

[8] = qHTS assay for measurement of the activity of small molecule inhibitors on Zika virus induced Caspase-3 activity in human astrocytoma cells (AID 1224859; active = well fitted curve in the direction sought with a large enough effect; an effect the other way counts as inactive or inconclusive; note: potency is the fitted concentration of half-maximal effect)
Outline: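 SNB-19 astrocytoma cells, 250/well, pretreated 1 h with compounds, then Zika virus at 2 FFU/cell for 6 h at 37 C; Caspase-Glo 3/7 luminescence after 30 min; percent inhibition normalised to uninfected and infected controls.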

[9] = qHTS profiling for inhibitors of Plasmodium falciparum (DD2) proliferation (AID 743323); conditions: at 28.7 µM (top of the series), lower = more inhibition
Outline: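 Parasite DNA quantified by SYBR Green fluorescence (ex 485, em 535 nm) after saponin/Triton lysis and overnight dark incubation. Cultures: 0.3% parasitemia, 2.5% hematocrit, 72 h, 37 C; data scaled between DMSO and 0.29 uM artemisinin.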

[10] = qHTS profiling for inhibitors of Plasmodium falciparum (HB3) proliferation (AID 743324; active = well fitted curve in the direction sought with a large enough effect; an effect the other way counts as inactive or inconclusive;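 note: 100% = DMSO vehicle wells and 0% = artemisinin-treated control wells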); conditions: Plasmodium falciparum HB3 blood-stage proliferation; at 28.7 µM (top of the series)
Outline: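 SYBR Green fluorescence (485 ex/535 em) of lysed cultures, incubated overnight at room temperature in the dark, quantifies parasite DNA. Infected erythrocytes at 0.3% parasitemia and 2.5% hematocrit were exposed 72 h; values normalized to DMSO and 0.29 uM artemisinin controls.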

Structure (SMILES)	parasite growth, % of DMSO control [1]	parasite growth remaining, % of DMSO control (lower = more inhibition) [2]	parasite growth, % of control (lower = inhibition) [3]	growth, % of control [4]	cell viability, % of control (lower = more cytotoxic) [5]	viability (% of control) [6]	Potency [7]	Potency [8]	activity, percent of control [9]	remaining proliferation (% of control), lower = more inhibition [10]
OCCN1CCN(CCCN2c3ccccc3Sc3ccc(C(F)(F)F)cc32)CC1	7.22%	10.5%	23.4%	10.5%	85.8%	6.77%	inactive	inactive		
CS(=O)(=O)CCNCc1ccc(-c2ccc3ncnc(Nc4ccc(OCc5cccc(F)c5)c(Cl)c4)c3c2)o1	8.87%	7.86%	51.8%	13%	4.7%	2.82%	inactive	inactive	12.2%	1.42%
Cn1ccc2cc3c(cc21)CCN3C(=O)Nc1cccnc1	23.4%	72.7%	13.8%	56%	100%	69.5%	inactive	inactive	23%	
Cc1cn([C@H]2C[C@H](N=[N+]=[N-])[C@@H](CO)O2)c(=O)[nH]c1=O	412%	109%	117%	588%	59.6%	78.5%	inactive	inactive		
NCCS(=O)(=O)O	102%	102%	90.9%	110%	573%	133%	inactive	inactive		
NC(=O)OCC(COC(N)=O)c1ccccc1	97.2%	97.8%	95.5%	63.7%	156%	96.1%	inactive	inactive		
CC#C[C@]1(O)CC[C@H]2[C@@H]3CCC4=CC(=O)CCC4=C3[C@@H](c3ccc(N(C)C)cc3)C[C@@]21C	7.43%	45.8%	11.9%	6.33%	6.18%	5.97%	inactive	inactive		
CN1CCC(=C2c3ccccc3CC(=O)c3sccc32)CC1	13.6%	55.5%	40.5%	12.6%	14.3%	23.6%	inactive	inactive		
CCc1cccc2c3c([nH]c12)C(CC)(CC(=O)O)OCC3 (stereo not drawn)	71%	86%	85%	94.1%	138%	128%	inactive	inactive		
Nc1c2c(nc3ccccc13)CCCC2	7.17%	15.1%	10.3%	20.2%	131%	101%	inactive	inactive		
CCC1(C)CC(=O)NC1=O (stereo not drawn)	99.5%			102%	184%	128%	inactive	inactive		
CCOC(=O)Nc1ccc(NCc2ccc(F)cc2)nc1N						96.5%	inactive	inactive		
COc1ccc2[nH]cc(CCNC(C)=O)c2c1	89.5% and 101%	107% and 104%	89.3% and 83%	79.2% and 70.9%	132%	65.3%	inactive	inactive		
NCCc1cnc[nH]1	95.8%	101%	109%	108%	166%	99.6%	inactive	inactive		
COc1ccccc1OCCNCC(O)COc1cccc2[nH]c3ccccc3c12 (stereo not drawn)	16.5%	17.9%	20.7%	5.04%	167%	89.8%	inactive	inactive		
Cc1ccccc1N1C(=O)c2cc(S(N)(=O)=O)c(Cl)cc2NC1C (stereo not drawn)	92.5%	51%	83.2%	72.5%	73.5%	108%	inactive	inactive		
COc1nc(C)nc(Cl)c1NC1=NCCN1	89.8%	89.9%	92.6%	98.4%	136%	97.7%	inactive	inactive		
O=C(Nc1ccc([N+](=O)[O-])cc1Cl)c1cc(Cl)ccc1O	5.14%	6.45%	6.93%	3.45%	10.1%	20.3%	inactive and 1.05 µM (active)	2.82 µM (active) and 1.18 µM (active) and 1 µM (active)		
CN1CCN(CCCN2c3ccccc3Sc3ccc(Cl)cc32)CC1	6.12%	13%	28.4%	7.64%	107%	22.7%	inactive	inactive		
Cn1c(=O)c2[nH]cnc2n(C)c1=O		102%			123%	96.4%	inactive	inactive		
COc1ccc(C2CNC(=O)C2)cc1OC1CCCC1 (stereo not drawn)	109%	101%	116%	98.4%	170%	117%	inactive	inactive		
CN(C)C(=N)N=C(N)N	97.5%	99.4%	85.6%	110%		99.5%	inactive	inactive	125%	102%
Nc1ccn([C@H]2CC[C@@H](CO)O2)c(=O)n1	114%	115%	74.1%	176%	251%	102%	inactive	inactive		
